The text below walks through data of PubChem BioAssay (NCI).

Several values for one entry are separate records, joined by “and”; a condition that tells them apart may be missing. Equal values may be shown once. About 83,000 compounds went through this panel and 20% of them were active in at least one assay; those are over-represented in the sample as a whole.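 Negative percent growth values reflect cell death: -40 means 40% of the cells present at the start died, and -100 means all died.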 Unmarked numbers belong to inactive results. Activity calls are given as the source filed them. Rule for the calls: active = growth percent below 10; inactive = the rest.

Some test systems named below: SR leukemia; RPMI-8226 leukemia; OVCAR-8 ovarian; OVCAR-5 ovarian; OVCAR-4 ovarian; SK-OV-3 ovarian; IGROV1 ovarian; OVCAR-3 ovarian; HS 578T breast; NCI/ADR-RES ovarian; T-47D breast; BT-549 breast; MDA-MB-435 melanoma; SW-620 colon; MCF7 breast; HCT-116 colon; HCC-2998 colon; KM12 colon; MDA-MB-468 breast.
Common to all, as to assay: NCI-60 one-dose screen, 48 h (100 = growth as untreated, 0 = no growth, -100 = all killed)
Conditions in all cases: 10 µM unless noted

On to `COC(=O)/C=C/c1cccc2c1C(=O)NC(C)(c1cc3cc4ccccc4cc3oc1=O)N2` (centres undefined), for which the growth with SR leukemia was 28%; in the test on RPMI-8226 leukemia, 40.2%; with OVCAR-8 ovarian, 54.3%; in the test on OVCAR-5 ovarian, 63.3%; in the test with OVCAR-4 ovarian, 5.78% (active); in the test with SK-OV-3 ovarian, 95.6%. The growth in the test on IGROV1 ovarian is 65.2%; with OVCAR-3 ovarian it was 32%; with HS 578T breast, 29.5%; with NCI/ADR-RES ovarian, 35.2%; in the test on T-47D breast, 71.8%; with BT-549 breast, 45.2%. The growth in the test with MDA-MB-435 melanoma is 76.1%; in the test on SW-620 colon, 54.3%; with MCF7 breast, 47.2%; with HCT-116 colon, 44.5%; with HCC-2998 colon it was 68.5%; in the test with KM12 colon, 53.7%. The growth with MDA-MB-468 breast was 41%.

As to `N/N=C(\N)c1c(N)nc(=S)[nH]c1-c1ccc(Cl)cc1Cl`, the growth in the test on SR leukemia is 97.3%; with RPMI-8226 leukemia it was 109%; in the test on OVCAR-8 ovarian, 110%; in the test on OVCAR-5 ovarian, 108%; with OVCAR-4 ovarian, 105%; in the test with SK-OV-3 ovarian, 86.7%. Also, the growth in the test on IGROV1 ovarian was 106%; in the test on OVCAR-3 ovarian, 109%; in the test on HS 578T breast it was 100%; with NCI/ADR-RES ovarian, 114%; with T-47D breast, 92.6%; in the test with BT-549 breast it was 100%. Also, the growth is 111% with MDA-MB-435 melanoma; 106% in the test on SW-620 colon; 95.6% in the test with MCF7 breast; 113% with HCT-116 colon; 103% with HCC-2998 colon; 105% in the test on KM12 colon. The growth with MDA-MB-468 breast was 110%.

For `CC1(C)CC[C@]2(C(=O)O)CC[C@]3(C)C(=CCC4[C@@]5(C)C[C@@H](O)[C@@H]6OC(c7ccccc7F)OC[C@@]6(C)C5CC[C@]43C)C2C1` (some centres undefined), the growth was 7.37% (active) with SR leukemia; 10% with RPMI-8226 leukemia; 12% in the test with OVCAR-8 ovarian; 28.2% with OVCAR-5 ovarian; 30.7% with OVCAR-4 ovarian; 12.7% in the test on SK-OV-3 ovarian. Moreover, the growth was 20% in the test with IGROV1 ovarian; -11% (active) in the test with OVCAR-3 ovarian; 21.6% in the test on HS 578T breast; 6.19% (active) in the test with NCI/ADR-RES ovarian; 21.3% in the test on T-47D breast; -15.9% (active) in the test with BT-549 breast. For the same molecule, the growth in the test with MDA-MB-435 melanoma was 17.4%; with SW-620 colon it was 14.6%; in the test on MCF7 breast it was 4.83% (active); with HCT-116 colon, -0.989% (active); with HCC-2998 colon, 11.1%; with KM12 colon, 7.3% (active). For the same molecule, the growth with MDA-MB-468 breast is 5.82% (active).

For the molecule `O=c1oc2ccccc2cc1-c1csc(N=Nc2c(O)[nH]c3ccc(Cl)cc23)n1`, the growth in the test with SR leukemia was 96.3%; in the test with RPMI-8226 leukemia, 117%; in the test with OVCAR-8 ovarian, 110%; in the test on OVCAR-5 ovarian it was 116%; in the test with OVCAR-4 ovarian, 99.5%; in the test with SK-OV-3 ovarian it was 94.1%. The growth in the test on IGROV1 ovarian is 120%; in the test on OVCAR-3 ovarian it was 102%; in the test with HS 578T breast, 99.2%; in the test with NCI/ADR-RES ovarian it was 103%; with T-47D breast, 93.6%; with BT-549 breast it was 104%. For the same molecule, the growth with MDA-MB-435 melanoma was 106%; with SW-620 colon, 109%; with MCF7 breast, 81.4%; with HCT-116 colon it was 106%; with HCC-2998 colon it was 103%; with KM12 colon it was 103%. For the same molecule, the growth with MDA-MB-468 breast was 106% and 94.5%.

Consider `O=C1NC(=O)c2c1c1c3cc(Br)ccc3[nH]c1c1oc3ccc(F)cc3c21`, for which the growth with SR leukemia is 4.79% (active); in the test with RPMI-8226 leukemia it was 14.8%; in the test with OVCAR-8 ovarian, -44.7% (active); with OVCAR-5 ovarian, 51.7%; in the test on OVCAR-4 ovarian, -88% (active); in the test with SK-OV-3 ovarian, -5.1% (active). In addition, the growth with IGROV1 ovarian was -46.9% (active); in the test on OVCAR-3 ovarian it was -33.3% (active); in the test on HS 578T breast it was -34.9% (active); in the test on NCI/ADR-RES ovarian, 10%; with T-47D breast it was -20.1% (active); with BT-549 breast, 15.1%. The growth was 33.7% in the test on MDA-MB-435 melanoma; 3.59% (active) in the test with SW-620 colon; -47.5% (active) in the test with MCF7 breast; 0.579% (active) with HCT-116 colon; -9.47% (active) in the test on HCC-2998 colon; 15.1% in the test on KM12 colon. Also, the growth with MDA-MB-468 breast was -51.8% (active).

Take `CCN(CC)c1ccnc(CNCCSC(c2ccccc2)(c2ccccc2)c2ccc(OC)cc2)c1`: the growth in the test with SR leukemia is -49.4% (active); in the test with RPMI-8226 leukemia, -55.9% (active); in the test on OVCAR-8 ovarian it was -78.6% (active); with OVCAR-5 ovarian, -11.9% (active); in the test on OVCAR-4 ovarian, 14.1%; in the test on SK-OV-3 ovarian, -8.81% (active). In addition, the growth with IGROV1 ovarian was -2.91% (active); with OVCAR-3 ovarian it was -43% (active); in the test on HS 578T breast, -33.2% (active); in the test on NCI/ADR-RES ovarian, -64.5% (active); in the test with T-47D breast, -15.8% (active); in the test with BT-549 breast, -25.4% (active). For the same molecule, the growth was -63.8% (active) with MDA-MB-435 melanoma; -66.6% (active) in the test on SW-620 colon; -50.8% (active) in the test with MCF7 breast; -78.6% (active) in the test on HCT-116 colon; -80.5% (active) in the test with HCC-2998 colon; -49.8% (active) with KM12 colon. In the test on MDA-MB-468 breast, the growth was -64.1% (active).
